Screening results (PubChem BioAssay)
gsp ag: activates gsp, the McCune-Albright syndrome mutation. gsp mutant cells, cAMP HTRF, 30 min. 340,000 tested, 0.13% active. Potency, µM (highest dose often 76.9 µM), inactives show at the top dose activation (cAMP increase), usual class: activators; active = well fitted activation curve with a large enough effect; inconclusive = small, poorly fitted or top-dose-only effect, or another doubt; inactive = no such curve, though single readings can be large or run the other way; cell line not stated here;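 note: phosphodiesterase inhibitor Ro 20-1724 added with compounds to block cAMP breakdown; potency is the fitted concentration of half-maximal effect; nearly all actives have a fitted effect of over 60% in size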
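Cells stably selected in G418 were plated at 2000/well, grown 16-24 hr, then given compounds in DMSO with the PDE inhibitor […] (300 uM solution added) for 30 min at 37C; cAMP was read by HTRF.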
RXFP1 agonist: agonists of human relaxin receptor RXFP1. HEK293T-RXFP1 cAMP TR-FRET, 30 min; response scale: percent of porcine relaxin response, buffer zero. Potency, µM (top dose mostly 57.5 µM), for inactives: at the top dose activation, usual class: activators. 370,000 tested, 0.3% active. AID 2676. Q9HBX9; active = well fitted activation curve with a large enough effect; inconclusive = small, poorly fitted or top-dose-only effect; note: potency is the fitted concentration of half-maximal effect; % is set by controls: 0 for no effect and ±100 for the full control effect; nearly all actives have a fitted effect of over 60% in size
Target sequence (Q9HBX9 whole entry, looked up): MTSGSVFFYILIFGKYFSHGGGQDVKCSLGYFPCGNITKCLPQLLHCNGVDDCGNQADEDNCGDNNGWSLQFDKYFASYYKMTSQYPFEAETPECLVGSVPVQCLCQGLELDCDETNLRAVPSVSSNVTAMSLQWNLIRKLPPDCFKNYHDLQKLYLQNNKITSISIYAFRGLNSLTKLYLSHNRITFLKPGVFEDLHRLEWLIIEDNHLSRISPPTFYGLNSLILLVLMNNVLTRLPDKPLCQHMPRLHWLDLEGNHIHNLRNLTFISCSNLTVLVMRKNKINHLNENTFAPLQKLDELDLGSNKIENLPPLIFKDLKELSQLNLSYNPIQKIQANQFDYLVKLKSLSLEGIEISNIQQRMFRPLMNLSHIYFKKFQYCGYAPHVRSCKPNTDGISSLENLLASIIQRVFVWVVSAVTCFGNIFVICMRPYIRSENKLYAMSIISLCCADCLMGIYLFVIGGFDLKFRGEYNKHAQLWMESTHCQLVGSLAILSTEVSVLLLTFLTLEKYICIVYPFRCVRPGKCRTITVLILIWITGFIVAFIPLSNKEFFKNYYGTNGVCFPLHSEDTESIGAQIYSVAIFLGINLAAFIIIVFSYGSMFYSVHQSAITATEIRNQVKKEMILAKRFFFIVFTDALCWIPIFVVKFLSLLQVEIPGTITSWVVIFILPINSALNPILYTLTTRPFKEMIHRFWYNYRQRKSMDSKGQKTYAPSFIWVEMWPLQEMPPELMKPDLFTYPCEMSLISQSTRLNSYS
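HEK293 cells stably expressing RXFP1, treated 30 min at 37C with compounds plus PDE4 inhibitor Ro 20174; cAMP measured by HTRF TR-FRET. Normalized to buffer and 29 nM porcine relaxin; EC50 by Hill fit.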
RXFP1 antag: antagonists of human relaxin receptor RXFP1. HEK293-RXFP1, relaxin-stimulated cAMP HTRF, 30 min; active compounds read low. 350,000 tested, 0.59% active. AID 1259400. activity change, negative = inhibition, % at 57.5 µM. Q9HBX9;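 active = activity change of -60% or lower, but not beyond a set lower limit; inconclusive = change between -60% and -40%, or beyond the set limit; inactive = change above -40%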; note: % is set by controls: 0 for no effect and ±100 for the full control effect
pAkt inh: Akt phosphorylation inhibition; Neuro2A IGF-stimulated pAkt S473 HTRF, 20 min; active compounds read low; activity change, % for hits at 50 µM; 360,000 tested, 0.32% active; in the data active = activity change below about -80%; inconclusive = mostly about -51% to -80%; note: % is set by controls: 0 for no effect and ±100 for the full control effect
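Single-point screen (50 µM final compound) in Neuro2A cells stimulated 20 min with 6 nM IGF at 37 deg C. After lysis, Ser473-phosphorylated Akt read by HTRF (ex 330 nm, em 615/665 nm) as the 665/615 ratio.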
gsp antagonist: antagonizes gsp, the McCune-Albright syndrome mutation; AID 624288; gsp-mutant cells, cAMP HTRF, 30 min; 340,000 tested, 0.4% active; Potency, µM (titrated, usually from 76.9 µM), without a hit: at the top dose activity change, negative = inhibition, usual class: inhibitors; calls by dose curve; cell line not stated here;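 note: intracellular cAMP measured with PDE inhibitor Ro 20-1724 present during compound exposure; potency is the fitted concentration of half-maximal effect; % is set by controls: 0 for no effect and ±100 for the full control effect; nearly all actives have a fitted effect of over 65% in size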
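G418-selected cells were plated in DMEM/10% FBS for 16-24 h at 37C, then treated with compounds plus the PDE inhibitor […] (300 uM solution added) for 30 min at 37C. Intracellular cAMP was measured by HTRF after 30 min lysis at room temperature.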
ClpP mod: qHTS Assay for Activators of ClpP. 340,000 tested, 1.9% active. AID 651965, 2013. purified B. subtilis ClpP, FRET peptide cleavage, 20 min. Potency, µM (series often up to 57.5 µM), for inactives: at the highest dose activity change, negative = active; active = well fitted falling curve with a large enough effect; inconclusive = small, poorly fitted or top-dose-only effect; inactive = no such curve, though single readings can be large or run the other way; note: potency is the fitted concentration of half-maximal effect; the source files actives as falling curves though it sought activators and does not explain the sign; nearly all actives have a fitted effect of over 65% in size
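Buffer: 100 mM Tris/HCl pH8, 100 mM KCl, 0.05% low protease BSA, 2.5% glycerol, 0.01% Tween-20. ClpP 10 microg/mL final; 20 min RT; delta FRET normalized to ADEP and DMSO controls.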
* = called active by the depositor; i = inactive; ? = inconclusive; nt = no result shown; [ ] = another dose, or the depositor's remark. A selection: hits, their analogues and other compounds. The true share with any hit is near 2.7%.

SMILES | gsp ag | RXFP1 agonist | RXFP1 antag | pAkt inh | gsp antagonist | ClpP mod
COc1cccc(-c2cc(C(F)(F)F)nc(N3CCOCC3)n2)c1 | -65% | 4% | -17 | i | -11% | -29%
CC1(C)OC(=O)C2(Cc3ccc(Cl)cc3N3CCCCC32)C(=O)O1 (stereo not given) | nt | nt | nt | nt | nt | 0%
CCOc1ccc2[nH]c3c(NCCO)ncnc3c2c1 | 37% | 8% | -17 | i | ? | 4%
Cc1ccc(N(Cc2cccs2)C(=O)c2ccc(Br)o2)cc1 | nt | 0% | -85* | nt | nt | 1%
O=c1ccn(Cc2ccccc2)c(SCc2ccccc2)n1 | -1% | nt | -8 | i | 0% | 16µM*
NC(=O)Cn1cc(C(=O)c2cccs2)c2ccccc21 | 31% | 2% | 6 | i | -7% | 20µM*
COc1ccc(N(C)S(=O)(=O)c2cccc(C(=O)Nc3ccc(OC)nc3)c2)cc1 | nt | 0% | nt | nt | nt | nt
O=c1c(NCc2cccs2)nccn1-c1ccc(F)cc1 | nt | 4% | -2 | nt | nt | -4%
Cc1cc(O)ccc1N/C=C(\C#N)c1nc2ccccc2o1 | 2% | -1% | 0 | i | 10% | 18µM*
CC1=CCC(C(=O)O)C(C(=O)Nc2nc3ccc(S(C)(=O)=O)cc3s2)C1 (stereo not given) | -51% | -1% | -1 | -120%* | -3% | -4%
COC(=O)c1c(-c2cc(C)ccc2C)csc1NC(=O)C1CC=CCC1C(=O)O (stereo not given) | 8%[15.4 µM] | 18% | -14 | i | -7% | 0%
O=S(=O)(c1ccc(Cl)cc1)N1CCN(c2nc(-c3ccccc3)nc3ccccc23)CC1 | nt | nt | nt | nt | nt | -20%
O=C(Nc1ccccc1-c1nc2ccccc2s1)c1ccco1 | 25µM* | 20% | -2 | i | 24% | -22%
COc1ccc(-c2cc(-c3ccccc3)nc(SCC(=O)Nc3nccs3)c2C#N)cc1 | -6% | ? | -5 | i | -2% | 28µM*
O=c1oc2ccc3ccccc3c2c2c1SC(C(F)(F)F)C2 (stereo not given) | -16% | 0% | -18 | i | 4%[15.4 µM] | 35µM*
CC(C)NC(=O)COC(=O)c1ccc(S(=O)(=O)N2CCCC2)cc1 | 7% | 2% | -98* | i | -3% | nt
N#Cc1cc(-c2ccccc2)cn(Cc2c(Cl)cccc2Cl)c1=O | ? | 5% | 8 | i | -3% | 28µM*
CCCC(=O)Nc1ncnc2c1ncn2[C@@H]1O[C@@H]2COP(=O)(O)O[C@H]2[C@H]1OC(=O)CCC | nt | 0.16µM* | nt | i | 39% | 1%
C[C@H](NC(=O)c1nc[nH]c1C(=O)NCCCCCN)C(=O)OCc1ccccc1 | -16% | -1% | nt | i | 14% | 1%
CSCCC(NC(=O)c1cccc([N+](=O)[O-])c1)C(=O)O (stereo not given) | -33% | -1% | -1 | i | 13% | 25µM*
COc1ccc2c3c(c(=O)oc2c1OCC(N)=O)CCCC3 | 10% | 3% | -2 | i | -5% | 28µM*
Cc1noc(C)c1COc1ccccc1C(=O)N(C)Cc1ccco1 | -2% | 2% | -11 | i | 12% | 2%
CCN(Cc1ccccc1)S(=O)(=O)c1ccc2c(c1)NC(=O)CC(=O)N2 | 10% | 1% | 0 | i | -2% | 1%
O=C1CCC[C@@H]2C[C@@]3(C[C@@H]4CCN1[C@H]24)Nc1cc([N+](=O)[O-])ccc1NC3=NCc1ccccc1 | nt | nt | nt | nt | nt | -1%
CCN1CCN(c2nnc(-c3ccccc3)c3ccccc23)CC1 | 13% | 6% | -5 | i | -3% | 3%
SMILES | gsp ag | RXFP1 agonist | RXFP1 antag | pAkt inh | gsp antagonist | ClpP mod
COc1ccc(-c2nc3cccc(C)n3c2NCc2ccco2)cc1OC | 19% | 6% | -12 | i | -20% | 14µM*
O=C(c1ccccc1-c1nc2ccccc2[nH]1)N1CCCCC1 | 10% | 1% | -4 | i | 4% | 28µM*
CCS(=O)(=O)c1nc(S(=O)(=O)c2ccc(Cl)cc2)c(N2CCN(C)CC2)s1 | ? | -1% | 22 | i | 10% | -3%
O=C(Cn1nnc(-c2ccccc2)n1)N=Nc1c(O)[nH]c2ccccc12 | 27% | -1% | -4 | -105%* | -6% | -1%
O=C(Nc1nccs1)[C@@H]1CC=C[C@@H]2CCN(Cc3ccc(Cl)c(Cl)c3)C(=O)[C@@H]21 | nt | nt | nt | nt | nt | -1%
COc1ccc(CNC(=O)C2CCN(C(=O)c3cccc(Cl)c3)CC2)cc1 | -42% | 2% | -5 | i | 5% | 1%
Cc1cccc(OCc2nnc(N)s2)c1C | 16% | 2% | -3 | -120%* | -6% | -1%
CC1(C)CC2CC(C)(CN2C(=O)COC(=O)c2ccc(O)cc2O)C1 (stereo not given) | -54% | nt | 0 | i | -15% | -1%
Nc1nc(=S)c2n[nH]nc2[nH]1 | nt | nt | nt | nt | nt | 6%
CCn1ccc2cc(S(=O)(=O)N3CCC(C(=O)NCc4cccc(Cl)c4)CC3)ccc21 | nt | 4% | -1 | nt | nt | -13%
COC(=O)[C@@H]1[C@@H](C#N)C2(c3ccccc3-c3ccccc32)N(c2ccc(Cl)cc2)N1C#N | 20%[15.4 µM] | 0% | -73* | i | 9% | -11%
CCOc1ccc(Nc2cc(C)nc3nncn23)cc1 | nt | 1% | 0 | nt | nt | -1%
COC(=O)C1=NN[C@H](C(=O)OC)[C@H]1c1ccccc1 | -21% | 0% | 3 | i | -13% | -1%
COc1ccc(NC(=O)Cn2nnc(-c3ccccc3NC(=O)C3CC3)n2)cc1 | 4% | -1% | -1 | i | -6% | -2%
Cc1ccc2nc3c(cc(C(N)=S)c(=N)n3CCCOC(C)C)c(=O)n2c1 | 22% | 6% | 27 | i | 2% | 22µM*
CCCc1ccc(-c2cc(C(=O)N3CCN(c4ccccn4)CC3)c3ccccc3n2)cc1 | 3% | 1% | 0 | i | -7% | -23%
Cc1c(C(=O)Nc2ccccc2)sc2nc[nH]c(=O)c12 | ? | 5% | 5 | i | -7% | -11%
c1csc(-c2ncc3ccccn23)c1 | -4% | 1% | -5 | i | -18% | 32µM*
Clc1ccccc1CN(Cc1ccco1)Cc1nnnn1C1CCCC1 | -6% | 2% | -32 | i | 20µM* | -2%
CCOC(=O)c1ccc(CC(=O)c2oc3cc(O)ccc3c2C)o1 | 13% | 6% | -12 | i | -18% | 32µM*
CC1OC(CC(=O)O)CC2=C1C(=O)c1c(O)cccc1C2=O (stereo not given) | 38% | nt | -63* | i | ? | 0%
COc1ccccc1N1CCN(CC(O)COc2ccc3c(C)cc(=O)oc3c2)CC1 (stereo not given) | -6% | 3% | -3 | i | -6% | 16µM*
Nc1nnnn1/N=C/c1ccccc1O | 2%[15.4 µM] | nt | 3 | i | 2% | -1%
COc1ccc2oc(C(=O)OCC(=O)N3CCN(C(C)=O)CC3)c(C)c2c1 | ? | 2% | -6 | i | 10% | 25µM*
